Results filed as inconclusive are left out. A number with no mark means an inactive call. The call rests on the fitted dose curve. Residues, ends and D or L forms follow the SMILES beside them. *: point of attachment. Hexanoyl = CCCCCC(=O)*

The nature of the test: qHTS for inhibitors of Rabies Virus screened against the NCATS CANVASS Library (AID 1347402). Further: 0% is about no effect. The settings on record: Rabies virus infection cell assay; series mostly up to 45.9 µM; activity change, negative = inhibition: at the top concentration. In general terms: Quantitative high-throughput screening tests each substance at several concentrations.
In the case of `C/C1=C/[C@@H](C)[C@H](O)[C@@H](O)/C=C/CC/C=C/C(=O)O[C@@H]1[C@H](C)C(=O)CCCC1CC(=O)NC(=O)C1`, the “activity change, negative = inhibition” value was -1.67%.

In the case of `CC1C(=O)C23CCC1C[C@]21O[C@@H]2C(C)(C)C=CC(=O)[C@@]23COC1=O` (stereo not given in full), the “activity change, negative = inhibition” value is -6.78%.

With `CCCCCC(=O)N[C@@H](CC(C)C)C(=O)N[C@H](C=O)CCC(=O)O` (Hexanoyl-Leu-Glu-aldehyde), the “activity change, negative = inhibition” value is 5.6%.

On to `C=C1C(=O)C[C@H]2C[C@@H]1[C@]2(C)CCC=C(C)C`, for which the “activity change, negative = inhibition” value is -7.23%.

As for `C=C1CCC2C(C)(C(=O)O)CCC(CC/C(C)=C/C(=O)NC(CCC(N)=O)C(=O)O)[C@@]2(C)C1` (stereo not given in full), the “activity change, negative = inhibition” value is 3.72%.

As for `C=C[C@@]1(C)CC[C@@H]([C@H](C)C(C)=O)O1`, the “activity change, negative = inhibition” value is 7.36%.

For `C[C@]12CCC[C@](C)(C(=O)O)[C@@H]1CC[C@@]1(C)c3cocc3CC[C@H]21`, the “activity change, negative = inhibition” value is -21.6%.

`C[C@@H]1O[C@@H](O[C@@H]2[C@@H](O)[C@H](O[C@@H]3[C@@H](O)[C@@H](O)C(O[C@H]4[C@H](OC(=O)[C@]56CCC(C)(C)C[C@H]5C5=CCC7[C@@]8(C)C[C@H](O)[C@H](O[C@@H]9C[C@H](CO)[C@@H](O)[C@H](O)[C@H]9O)[C@@](C)(CO)C8[C@H](O)C[C@@]7(C)[C@]5(C)CC6)OC[C@H](O)[C@@H]4O)O[C@H]3C)OC[C@H]2O)[C@H](O)[C@H](O)[C@H]1O` (stereo not given in full): the “activity change, negative = inhibition” value is 1.36% [at 27.4 µM].

As to `COc1cc(/C=C/C(=O)O)ccc1O`, the “activity change, negative = inhibition” value was -5.38%.

For the compound `C=C1/C=C\C(CCC)=C\c2csc(n2)C(C)NC(=O)C[C@@]2(CC(=O)O)CCC(=C)[C@H](C1)S2` (stereo not given in full), the “activity change, negative = inhibition” value is -15.5%.

Regarding `C/C1=C\CC(=O)/C=C/C=C\c2csc(n2)[C@@H](C)NC(=O)C[C@@](S)([C@@H](C)C(=O)O)CC1`, the “activity change, negative = inhibition” value was 9.14%.

On to `CC(=O)O[C@H]1c2ccccc2-c2c3c(cc4c2[C@@H]1N(C(C)=O)CC4)OCO3`, for which the “activity change, negative = inhibition” value is -30.6%.

On to `C/C=C/[C@H]1[C@H]2C(=O)c3c(O)c(C)c(O)c(C)c3[C@]1(C(=O)O)C(=O)C=C2C`, for which the “activity change, negative = inhibition” value is -1.68%.

With `C=C(NC(=O)c1csc(-c2nc3c(cc2O)-c2nc(cs2)C(=O)NC(C(C)O)C(=O)N/C(=C(\C)O)c2nc(cs2)C(=O)NC2c4nc(cs4)C(=O)NC(COC(=O)c4c5c6c(cccc6n4O)COC(=O)[C@@H](OC4C[C@](C)(O)[C@H](N(C)C)[C@H](C)O4)C2OC5)c2nc-3cs2)n1)C(N)=O` (stereo not given in full), the “activity change, negative = inhibition” value was 38.6%.

As for `COc1ccc(-c2oc3cc(OC)cc(OC)c3c(=O)c2O)cc1`, the “activity change, negative = inhibition” value is -23.3%.

`COc1ccc2cc(NC(=O)C3=NO[C@H]4[C@H](O)C=C[C@@H](Cl)[C@@]4(O)C3)c(=O)oc2c1OC`: the “activity change, negative = inhibition” value was -7.85%.

Regarding `CN1CCc2cc3c(c4c2[C@H]1[C@@H](O)c1ccccc1-4)OCO3`, the “activity change, negative = inhibition” value was -21.3%.

Take `COc1ccc([C@@H]2c3cc(OC)c(OC)cc3C(=O)[C@H](C)C2C)cc1OC` (stereo not given in full): the activity change, negative = inhibition is -3.53% [at 9.14 µM].

As for `CN1C(=O)C(=O)N2C(=C[C@]3(c4c[nH]c5ccccc45)c4ccccc4N[C@H]23)C1=O`, the “activity change, negative = inhibition” value is -6.33%.

For the compound `Oc1ccc([C@H]2Oc3ccc(/C=C/c4cc(O)cc(O)c4)cc3C2c2cc(O)cc(O)c2)cc1` (stereo not given in full), the “activity change, negative = inhibition” value is 8.64%.

On to `COc1cc2ccc(=O)oc2c(O)c1O[C@@H]1O[C@H](CO)[C@@H](O)[C@H](O)[C@H]1O`, for which the “activity change, negative = inhibition” value is 7.6% [at 27.4 µM].

In the case of `CN1CC[C@@]23c4ccccc4N[C@@H]1[C@@]21CCN(C)[C@@H]3Nc2ccccc21`, the “activity change, negative = inhibition” value is 1.81%.

As for `O=C1CCC(=O)N(O)CCCCCNC(=O)CCC(=O)N(O)CCCCCNC(=O)CCC(=O)N(O)CCCCCN1`, the “activity change, negative = inhibition” value is -13%.

In the case of `O=C1c2c(O)cc(O)cc2O[C@@H](c2ccc(O)cc2)[C@@H]1c1c(O)cc(O)c2c(=O)cc(-c3ccc(O)c(O)c3)oc12`, the “activity change, negative = inhibition” value was 4.05%.

Turning to `COc1c(O)cc2oc(-c3ccccc3)cc(=O)c2c1O`, the “activity change, negative = inhibition” value is -20.1%.

As to `CC1(C)CCC[C@]2(C)[C@@H]1CC[C@@]13C[C@@H](CC[C@H]12)C(C)(O)C3` (stereo not given in full), the “activity change, negative = inhibition” value was -11.3%.

`CCCCCCCCC[C@@H]1C[C@@H]2CC[C@H]3[C@@H](C(=O)OCCCCN=C(N)N)[C@@H](C)N=C(N1)N23`: the “activity change, negative = inhibition” value is -28.8% [at 27.4 µM].

As to `O=C(O)[C@@]12COC3(O)C1CCN1CC[C@H]3[C@@H]1c1c2[nH]c2ccccc12`, the “activity change, negative = inhibition” value was -9.84%.

On to `COc1cc2c(cc1OC)[C@@H](c1ccc3c(c1)OCO3)C(C)C(C)C2=O` (stereo not given in full), for which the “activity change, negative = inhibition” value is -13.6%.

Consider `CC(=O)NC[C@@H]1O[C@H](CC/C=C(C)/C(C)=C/C=O)[C@H](C)C[C@H]1O`, for which the “activity change, negative = inhibition” value was 5.68%.

As for `CC(C)=CCC/C(C)=C/Cc1cc([C@@H]2CC(=O)c3c(cc(O)c(CC=C(C)C)c3O)O2)ccc1O`, the “activity change, negative = inhibition” value was -22.1%.

Take `COc1ccc2[nH]c3c(c2c1)CCN1C[C@H]2C[C@@H](OC(=O)c4cc(OC)c(OC)c(OC)c4)[C@H](OC)[C@@H](OC)[C@H]2C[C@H]31`: the “activity change, negative = inhibition” value was -5.03%.

Take `C/C=C1/C2=CCCN3C(=O)O[C@H]([C@H]1O)[C@H]23`: the “activity change, negative = inhibition” value is -7.1%.

With `O=C1CC(c2ccc(O)cc2)Oc2ccccc21` (stereo not given), the “activity change, negative = inhibition” value was -28.2%.

In the case of `CO[C@@H]1[C@H](O)[C@@H](C)O[C@@H](OC[C@@H]2C(C)OC(=O)/C=C/[C@H](C)C(O[C@@H]3O[C@H](C)CC4(OC(=O)O[C@@H]4C)C3O)[C@@H](C)CC(C)C(=O)/C=C/[C@H]3OC23)[C@@H]1OC` (stereo not given in full), the “activity change, negative = inhibition” value is -12.7%.

Turning to `COc1cc2c(cc1OC)[C@@H](c1ccc3c(c1)OCO3)C(C)[C@@H](C)C2=O` (stereo not given in full), the “activity change, negative = inhibition” value is -22%.

As to `C[C@@H](O)[C@H]1OC(=O)C=C2[C@]3(C)[C@H]4[C@H](OC(=O)[C@@]4(C)[C@@H](O)[C@H]4O[C@H]43)[C@H]3O[C@@]231`, the “activity change, negative = inhibition” value is 6.7%.

Consider `O=C(O)CC1OC(=O)c2c(O)cccc21` (stereo not given), for which the “activity change, negative = inhibition” value is 3.89%.

`C[C@@]1(CCC(=O)Nc2c(O)ccc(C(=O)O)c2O)C(=O)C=C[C@]23C[C@H]4C[C@H](O[C@@]4(C)C2)C31` (stereo not given in full): the “activity change, negative = inhibition” value is 6.93%.

As to `Cc1cc(O)cc2oc(C[C@H](C)O)cc(=O)c12`, the “activity change, negative = inhibition” value was -15.3%.

For the origin of these results see PubChem BioAssay (NCATS).
